Results as given in PubChem BioAssay (NCI).
This is part of a sample that, as a whole, favours compounds with a hit. Of some 79,000 tested, about 15% had one in any assay. Calls of active or inactive are those of the source. Rule as the data show it: active = growth inhibition above about 70%; inactive = the rest.

Experiment: NCI Yeast Anticancer Drug Screen. Data for the rad50EPP+ strain (AID 151);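 also: 0% = growth of vehicle-treated control cultures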
Details: S. cerevisiae rad50 mutant strain, at 3.7 µM, stronger effect = higher value
How it was run: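 rad50EPP+ yeast treated with test compounds. Readout: growth vs vehicle control.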

| SMILES | growth inhibition |
| --- | --- |
| S=C(S)NN1CCOCC1 | 80% (active) |
| COc1cc2c3c(cccc3c1)C(=O)N(CCN(C)C)C2=O | 1% (inactive) |
| COC(=O)C1=C(C)NC(C)=C(C(=O)OCCCN2CCC(c3ccccc3)(c3ccccc3)CC2)C1c1cccc([N+](=O)[O-])c1 (stereo not given) | 86% (active) |
| c1ccc2c(c1)Oc1cccc3cccc-2c13 | 8% (inactive) |
| CN(C)CCOc1ccc2c(c1)C/C(=C/c1ncc([N+](=O)[O-])n1C)C2=O | 6% (inactive) |
| Cc1ccc(CCC2=CCCc3c2ccc2ccccc32)cc1 | 5% (inactive) |
| CNC(=O)OCc1c(COC(=O)NC)c(-c2ccc(Cl)c(Cl)c2)n2c1CCC2 | -21% (inactive) |
| Clc1ccccc1C1OC1c1ccccc1Cl (stereo not given) | -56% (inactive) |
| O=[N+]([O-])c1cc(CCl)ccc1CCl | 44% (inactive) |
| O=C1C=CC(=O)c2c(O)c(Nc3ccc(OC(F)(F)F)cc3)c(Cl)c(O)c21 | 8% (inactive) |
| S=c1[nH]nc(Nc2ccc(Cl)cc2)s1 | -10% (inactive) |
| Cn1ccnc1Oc1ccc(Cl)cc1 | -22% (inactive) |
| BrCc1cccc2ccc3cccc(CBr)c3c12 | 0% (inactive) |
| O=C1c2ccccc2-c2nc3ccccc3nc21 | 28% (inactive) |
| CCCCCCCCCCCCCCCCCCNC | 10% (inactive) |
| Oc1ccc(NCn2c(=S)sc3ccccc32)cc1 | -21% (inactive) |
| O=C1C2CC[C@@H]3C(=O)C(Cl)(Cl)[C@@H]3CCC2C1(Cl)Cl (stereo not given in full) | 15% (inactive) |
| CC[n+]1ccc2c(C)c3[nH]c4ccc(O)cc4c3c(C)c2c1 | 34% (inactive) |
| Cc1ccc(-n2cc(-c3ccc(Cl)cc3)c(C#N)c2N)cc1 | 3% (inactive) |
| CC(=O)[O][Bi]([c]1ccccc1)[c]1ccccc1 | 39% (inactive) |

| SMILES | growth inhibition |
| --- | --- |
| CC1=C(SCCO)C(=O)c2ccccc2C1=O | 5% (inactive) |
| C/C(=N\O)C1CC2C=C(C#N)C1N(Cc1ccccc1)C2 (stereo not given) | 2% (inactive) |
| CC(Br)C(=O)c1ccc2cc(Br)c3ccccc3c2c1 (stereo not given) | 14% (inactive) |
| Nc1nc(-c2cccnc2)cc(-c2cc(-c3cccnc3)nc(N)n2)n1 | -3% (inactive) |
| CC(C)=CC(=O)O[C@@H]1CC(C)(C)CC2C3=CCC4[C@]56CC[C@](O)(OC5)C(C)(C)C6CC[C@@]4(C)C3(C)CC[C@]21C(=O)O (stereo not given in full) | -1% (inactive) |
| CCC(C)COC(=O)c1ccc(N=Cc2ccc(C=Nc3ccc(C(=O)OCC(C)CC)cc3)cc2)cc1 (stereo not given) | 5% (inactive) |
| Oc1cccc2c(Cl)ccnc12 | 102% (active) |
| O=C(O)c1cccc(-c2c3ccc(=O)cc-3oc3cc(O)ccc23)c1 | 3% (inactive) |
| CN(CCc1ccccn1)c1ccc2c(c1)Cc1ccccc1-2 | 68% (inactive) |
| Cc1cc(S(=O)(=O)/N=C(/NN)NNc2cccc(C(F)(F)F)n2)c(S)cc1Cl | -24% (inactive) |
| O=C1C2C(C(=O)N1c1ccc(OCc3ccccc3)cc1)C1c3ccccc3C2C2CCCCN21 (stereo not given) | 4% (inactive) |
| Nc1ccccc1CC(O)C(=O)O (stereo not given) | 1% (inactive) |
| O=C(O)C1CCCCC1c1c2ccc(=O)c(O)c-2oc2c(O)c(O)ccc12 (stereo not given) | 0% (inactive) |
| Cc1ccc2ccc(O)cc2c1 | -49% (inactive) |
| O=C1C(=O)c2ccccc2C=C1[N+](=O)[O-] | -1% (inactive) |
| COC(=O)c1ccc(NCC2=CC(=O)C=CC2=O)cc1O | 63% (inactive) |
| C(CCSC1=NCCN1)CSC1=NCCN1 (tested in a mixture with another compound) | 46% (inactive) |
| N#Cc1c(N)[nH]c2ccc(Sc3ccccc3)cc12 | 6% (inactive) |
| CCNc1nnc(CSc2nc(-c3ccccc3)c(-c3ccccc3)[nH]2)s1 | 13% (inactive) |
| CC[C@@]1(O)C(=O)OCc2c1cc1n(c2=O)Cc2cc3c(N)cccc3nc2-1 | 30% (inactive) |

Same assay, conditions: S. cerevisiae rad50 mutant strain, at 11.0 µM, stronger effect = higher value

| SMILES | growth inhibition |
| --- | --- |
| S=C(S)NN1CCOCC1 | 86% (active) |
| COc1cc2c3c(cccc3c1)C(=O)N(CCN(C)C)C2=O | 8% (inactive) |
| COC(=O)C1=C(C)NC(C)=C(C(=O)OCCCN2CCC(c3ccccc3)(c3ccccc3)CC2)C1c1cccc([N+](=O)[O-])c1 (stereo not given) | 88% (active) |
| c1ccc2c(c1)Oc1cccc3cccc-2c13 | 34% (inactive) |
| CN(C)CCOc1ccc2c(c1)C/C(=C/c1ncc([N+](=O)[O-])n1C)C2=O | 10% (inactive) |
| Cc1ccc(CCC2=CCCc3c2ccc2ccccc32)cc1 | 13% (inactive) |
| CNC(=O)OCc1c(COC(=O)NC)c(-c2ccc(Cl)c(Cl)c2)n2c1CCC2 | -31% (inactive) |
| Clc1ccccc1C1OC1c1ccccc1Cl (stereo not given) | -40% (inactive) |
| O=[N+]([O-])c1cc(CCl)ccc1CCl | 89% (active) |
| O=C1C=CC(=O)c2c(O)c(Nc3ccc(OC(F)(F)F)cc3)c(Cl)c(O)c21 | 21% (inactive) |
| S=c1[nH]nc(Nc2ccc(Cl)cc2)s1 | 13% (inactive) |
| Cn1ccnc1Oc1ccc(Cl)cc1 | 0% (inactive) |
| BrCc1cccc2ccc3cccc(CBr)c3c12 | 12% (inactive) |
| O=C1c2ccccc2-c2nc3ccccc3nc21 | 79% (active) |
| CCCCCCCCCCCCCCCCCCNC | 8% (inactive) |
| Oc1ccc(NCn2c(=S)sc3ccccc32)cc1 | -25% (inactive) |
| O=C1C2CC[C@@H]3C(=O)C(Cl)(Cl)[C@@H]3CCC2C1(Cl)Cl (stereo not given in full) | 37% (inactive) |
| CC[n+]1ccc2c(C)c3[nH]c4ccc(O)cc4c3c(C)c2c1 | 64% (inactive) |
| Cc1ccc(-n2cc(-c3ccc(Cl)cc3)c(C#N)c2N)cc1 | 23% (inactive) |
| CC(=O)[O][Bi]([c]1ccccc1)[c]1ccccc1 | 18% (inactive) |

| SMILES | growth inhibition |
| --- | --- |
| CC1=C(SCCO)C(=O)c2ccccc2C1=O | 35% (inactive) |
| C/C(=N\O)C1CC2C=C(C#N)C1N(Cc1ccccc1)C2 (stereo not given) | 5% (inactive) |
| CC(Br)C(=O)c1ccc2cc(Br)c3ccccc3c2c1 (stereo not given) | 24% (inactive) |
| Nc1nc(-c2cccnc2)cc(-c2cc(-c3cccnc3)nc(N)n2)n1 | -3% (inactive) |
| CC(C)=CC(=O)O[C@@H]1CC(C)(C)CC2C3=CCC4[C@]56CC[C@](O)(OC5)C(C)(C)C6CC[C@@]4(C)C3(C)CC[C@]21C(=O)O (stereo not given in full) | 7% (inactive) |
| CCC(C)COC(=O)c1ccc(N=Cc2ccc(C=Nc3ccc(C(=O)OCC(C)CC)cc3)cc2)cc1 (stereo not given) | 16% (inactive) |
| Oc1cccc2c(Cl)ccnc12 | 81% (active) |
| O=C(O)c1cccc(-c2c3ccc(=O)cc-3oc3cc(O)ccc23)c1 | 1% (inactive) |
| CN(CCc1ccccn1)c1ccc2c(c1)Cc1ccccc1-2 | 91% (active) |
| Cc1cc(S(=O)(=O)/N=C(/NN)NNc2cccc(C(F)(F)F)n2)c(S)cc1Cl | -28% (inactive) |
| O=C1C2C(C(=O)N1c1ccc(OCc3ccccc3)cc1)C1c3ccccc3C2C2CCCCN21 (stereo not given) | 0% (inactive) |
| Nc1ccccc1CC(O)C(=O)O (stereo not given) | -1% (inactive) |
| O=C(O)C1CCCCC1c1c2ccc(=O)c(O)c-2oc2c(O)c(O)ccc12 (stereo not given) | -24% (inactive) |
| Cc1ccc2ccc(O)cc2c1 | -25% (inactive) |
| O=C1C(=O)c2ccccc2C=C1[N+](=O)[O-] | 5% (inactive) |
| COC(=O)c1ccc(NCC2=CC(=O)C=CC2=O)cc1O | 89% (active) |
| C(CCSC1=NCCN1)CSC1=NCCN1 (tested in a mixture with another compound) | 78% (active) |
| N#Cc1c(N)[nH]c2ccc(Sc3ccccc3)cc12 | 19% (inactive) |
| CCNc1nnc(CSc2nc(-c3ccccc3)c(-c3ccccc3)[nH]2)s1 | 12% (inactive) |
| CC[C@@]1(O)C(=O)OCc2c1cc1n(c2=O)Cc2cc3c(N)cccc3nc2-1 | 53% (inactive) |
